For 108 variants, antigen binding call results are on record in the emibetuzumab library of Makowski et al. (2022).

The labels stand for the following.
B1: VH:VL chains; a variant is named by its letters at X, in order (parent)
chain 1: QVQLVQSGAEVKKPGASVKVSCKASGYTFTDYXMHWVRQAPGQGLEWMGXVNPNXXXTTYNQKFEGRVTMTTDTSTSTAYMELRSLRSDDTAVYYCARXNXLDXWGQGTTVTVSS
chain 2: DIQMTQSPSSLSASVGDRVTITCSVSSSVSSIYLHWYQQKPGKAPKLLIYSTSNLASGVPSRFSGSGSGTDFTLTISSLQPEDFATYYCQVYSGYPLTFGGGTKVEIK

The list shows a part of the results. How many sequences the whole screen found active is unknown.

The assay covers variants of B1. Briefly: yeast display scFab, FACS + sequencing. The conditions noted are these: with MET. In outline: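 A heavy-chain CDR mutant scFab library on yeast was enriched magnetically with HGFR-Fc-coated Protein A beads for two rounds and then by FACS after labelling with 1 nM HGFR-Fc and anti-Myc in PBSB with 1% milk for 3 h at room temperature, gating the top 50% antigen-positive cells. Antigen binding was judged positive if a sequence turned up in both antigen-positive deep-sequencing samples and negative if it turned up only in the input.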
Take DAKEGDAV: the antigen binding call is recorded as “no binding”. Turning to DTGGGAWD, the antigen binding call was “no binding”. YRRGDSAD: the antigen binding call is listed as “binds”. To YKARGSWD belongs “binds”; to FREGASWD, “no binding”. With FRAGSSWD, the antigen binding call is recorded as “binds”. As for VEAGSDGV, the antigen binding call is recorded as “no binding”. VEKEGDGV: the antigen binding call is given as “no binding”. Consider DTTGSASF, for which the antigen binding call was “no binding”. For the variant YRAGGVGD, the antigen binding call is “binds”.

With YRAGGYGD, the antigen binding call was “binds”. As to YRKENYGD, the antigen binding call is listed as “no binding”. To VKGRGSAY belongs “binds”; to YKGRGSAY, “binds”. As for VAGTGDVF, the antigen binding call is reported as “no binding”.

In the case of YTGKSVAV, the antigen binding call is on record as “no binding”. To YRGRTAAV belongs “binds”; to YRGKSAAV, “binds”; to FKGRGFGV, “no binding”. To YRERTAAV belongs “no binding”; to YRGRSAGV, “binds”; to FRGRGFGV, “binds”. Regarding DTREGAVV, the antigen binding call is “no binding”. In the case of VAGGDYLV, the antigen binding call is recorded as “no binding”. With DKGGGDVA, the antigen binding call is listed as “no binding”. AGEGNSWA: the antigen binding call is “no binding”.

Regarding VAGTGDGA, the antigen binding call was “no binding”. Regarding VRGRDFGV, the antigen binding call is listed as “no binding”.

Consider YAGRTAGV, for which the antigen binding call is listed as “no binding”. As for DRGRDFGV, the antigen binding call is “no binding”. As for YRGRSFGV, the antigen binding call is on record as “binds”.

With YRGRTAGV, the antigen binding call is recorded as “binds”. For YRGRSFAV, the antigen binding call was “no binding”.

Turning to YRGRGFGV, the antigen binding call is reported as “binds”. Take YRRRTAAV: the antigen binding call is reported as “binds”. On to SEARNDGA, for which the antigen binding call is reported as “no binding”.

For the variant DAGGDAGD, the antigen binding call is listed as “no binding”. Consider VTRGADAA, for which the antigen binding call is listed as “no binding”. To AARADDSV belongs “no binding”; to YRTRGSGY, “binds”. In the case of YRTRGSLY, the antigen binding call is recorded as “binds”. As to YATEDDWV, the antigen binding call was “no binding”.

For VETGNAVY, the antigen binding call is reported as “no binding”.

As to SEARSDLY, the antigen binding call is given as “no binding”. Take FAEGSYAF: the antigen binding call was “no binding”.

In the case of VGAEDDVA, the antigen binding call is given as “no binding”.

Turning to SGETGDSV, the antigen binding call was “no binding”.

Consider FRGRSSAA, for which the antigen binding call was “binds”. With FRGRGSAA, the antigen binding call is listed as “binds”. Regarding VTGRGDVA, the antigen binding call was “no binding”. Take YREGGAGV: the antigen binding call is on record as “binds”. To DREEGAGV belongs “no binding”; to YREGGSGV, “binds”.

As to DKEGGSGV, the antigen binding call is “no binding”. To VEKEGDWY belongs “no binding”; to SAREGDLA, “no binding”.

For the variant VTAGDSAD, the antigen binding call is “no binding”. For VAGTGSAD, the antigen binding call is “no binding”.

On to VRAKGSAD, for which the antigen binding call is “binds”. With VRAGGSAD, the antigen binding call is given as “binds”. To VEEEGSAD belongs “no binding”. In the case of VARETDVA, the antigen binding call is listed as “no binding”.

VKGRGFAA: the antigen binding call is given as “no binding”.

With VKGRGSWA, the antigen binding call was “binds”. For the variant VKTGGSWA, the antigen binding call is “no binding”. For the variant VKGRGDAA, the antigen binding call was “no binding”. As to VKGRGAWA, the antigen binding call is on record as “binds”. Take DEGRGSWA: the antigen binding call was “no binding”.

For the variant VTRGADGV, the antigen binding call is “no binding”. Consider VAGGDFGV, for which the antigen binding call was “no binding”. To SAGTGSWD belongs “no binding”. As for FRGKGSWD, the antigen binding call is on record as “binds”. For SKKTGSVD, the antigen binding call is “no binding”. Take SKGKGSWD: the antigen binding call is on record as “binds”.

With FRGKGASD, the antigen binding call is “binds”. Regarding SKKRGSWD, the antigen binding call is recorded as “binds”. As to VEAGDDWV, the antigen binding call is recorded as “no binding”.

SGRGNDGV: the antigen binding call is given as “no binding”. DTGGDDWF: the antigen binding call was “no binding”. Consider DAGGGDAV, for which the antigen binding call was “no binding”. To YAGTGFVD belongs “no binding”. With YKGKGSWD, the antigen binding call is recorded as “binds”.

On to FAGTGSWD, for which the antigen binding call is reported as “no binding”. To FRGKGAWD belongs “binds”. In the case of FRGTSFGD chain 1 T58I, the antigen binding call is reported as “no binding”. As to FRGTGFVD, the antigen binding call is given as “binds”. On to FKGKGSWD, for which the antigen binding call is recorded as “binds”.

Turning to AAGGNAWS chain 1 G66S, the antigen binding call was “no binding”. Consider DGGKGAVD, for which the antigen binding call is reported as “no binding”. Take FRGKGAVD: the antigen binding call was “binds”.

For YKGGSSAA, the antigen binding call is “binds”. To YKGRSAAA belongs “binds”; to DKGGSDVA, “no binding”; to DKGGSAVV, “no binding”.

Regarding YKGGSAAA, the antigen binding call is reported as “binds”. To FKGGSSAA belongs “no binding”. DKGEGAAA: the antigen binding call is “no binding”.

In the case of DEGGTDVF, the antigen binding call is on record as “no binding”.

DGGKNDWV: the antigen binding call is “no binding”.

As for DAGGASSS, the antigen binding call was “no binding”. Turning to YTERNFGV, the antigen binding call is “no binding”. As to FRAGGSLF, the antigen binding call was “binds”. To FRGADSGF chain 1 R98K belongs “no binding”; to FRGRDFLF, “no binding”. FRGGGSGF: the antigen binding call was “binds”. To DRAGDSGF belongs “no binding”; to FRGRGSGF, “binds”; to FTARSAGF, “no binding”.
